Results from the supplement of paper PMC10338343.
± gives the standard deviation.

tested on: EfPiwi piRISC loaded with piRNA #1 (26 nt); test: pre-steady-state target cleavage rate (min^-1); auxiliary factor: 500 nM Ephydatia muelleri Gtsf1; guide: piRNA #1 5'p-UGAGGUAGUAGGUUGUAUAGUAUCCA; MIWI and MILI are mouse PIWI proteins and EfPiwi is from a freshwater sponge; tags in brackets are library labels; higher = faster piRNA-guided slicing of the target
Procedure, shortened: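 In HEPES–potassium acetate buffer at 33 °C, […] transcribed, DNA-blocked target RNA library was mixed with 1 nM active affinity-purified piRISC carrying one synthetic guide, with or without 500 nM GTSF1 partner protein, for 0–8 or 0–960 min. Uncleaved targets were sequenced and normalised to depth and to weakly complementary targets; three trials were pooled and k3 was capped at 0.0001 min^-1. The pre-steady-state cleavage rate followed from a burst-and-steady-state fit.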

GGAGUGGAUACUAAACAACCUUCUACCUCA and GGAGAGGAUACUAUACAACCUACUGCCUCA are within error of each other in “pre-steady-state target cleavage rate” value: 0.00385 ± 0.0026 for the first, 0.00919 ± 0.0038 for the second.

GGAGACCAUACUAUACAACCUUACUACCUCA and GGAGACGAUACUAUACACACCUACUACCUCA are within error of each other in “pre-steady-state target cleavage rate” value: 0.00561 ± 0.0036 for the first, 0.0061 ± 0.0026 for the second.

Going from GGAGACCAUACAAUACAACCUACUACCUCA to GGAGACGAUACUAUACAACCUAGUACGUCA, the “pre-steady-state target cleavage rate” value falls from 0.0108 ± 0.0032 to 0.00328 ± 0.0016.

GGAGACCAUACUAUACAACACUACUACCUCA and GGAGAGGAUACUAUACAACCAACUUCCUCA are within error of each other in “pre-steady-state target cleavage rate” value: 0.00469 ± 0.0037 for the first, 0.00313 ± 0.0024 for the second.

Going from “GGAGAGGAUACUAUACAACCUACUUGGAGA [g7:g25:cont:t1A]” to GGAGACCAUACUAUACGAACCUACUACCUCA, the “pre-steady-state target cleavage rate” value rises from 0.00281 ± 0.0022 to 0.0108 ± 0.0042.

GGAGUGGAUACUAUACAACCUACUUGCUCA and GGAGACCAUACUAUACAAUCCUACUACCUCA are within error of each other in “pre-steady-state target cleavage rate” value: 0.0047 ± 0.0026 for the first, 0.00501 ± 0.0032 for the second.

Compared with GGAGACCUUUCUAUACAACCUAGUACCUCA, GGAGACCUAAGCUAUACAACCUACUACCUCA is higher in “pre-steady-state target cleavage rate” value: 0.00465 ± 0.0038 for the first, 0.184 ± 0.066 for the second.

GGAGUGGAUACUAUACAGACCUACUACCUCA and GGAGACCUAACUAUACAACCUAGUAGCUCA are within error of each other in “pre-steady-state target cleavage rate” value: 0.0116 ± 0.0053 for the first, 0.00484 ± 0.0035 for the second.

GGAGACGAUAGUAUACAACCUACUACGUCA and GGAGACCAUACUAUACAACCUACUACCUACA are within error of each other in “pre-steady-state target cleavage rate” value: 0.0019 ± 0.0015 for the first, 0.00527 ± 0.0031 for the second.

GGAGAGGAUACUAUACGAACCUACUACCUCA and GGAGACCAAACUAUACAACCAACUACCUCA are within error of each other in “pre-steady-state target cleavage rate” value: 0.0069 ± 0.0052 for the first, 0.00588 ± 0.003 for the second.

GGAGAGGAUACUAAACAACGUACUACCUCA and GGAGAGGAUACUAUACAAUCCUACUACCUCA are within error of each other in “pre-steady-state target cleavage rate” value: 0.00367 ± 0.002 for the first, 0.00878 ± 0.0059 for the second.

GGAGAGGAUACUAUACAACCUACUACGCUCA and GGAGAGGAAACUAUACAAGCUACUACCUCA are within error of each other in “pre-steady-state target cleavage rate” value: 0.00523 ± 0.0019 for the first, 0.00403 ± 0.0014 for the second.

First: GGAGACCUAUGAUAUCAACCAAGUACCUCA
Second: GGAGAGGAUACUAUACAACCAACAACCUCA
The “pre-steady-state target cleavage rate” value of the first is lower: less than 0.0001 for the first, 0.00224 ± 0.0022 for the second.

Going from GGAGACCUAACUAUACAACCAACUACCUCA to GGAGACCAUACUAUACAGACCUACUACCUCA, the “pre-steady-state target cleavage rate” value rises from 0.00331 ± 0.0023 to 0.0137 ± 0.0061.

GGAGAGGAUACUAUACAAGCUACUACCUCA and GGAGAGGAUACUAUACAACCUACUUCGUCA are within error of each other in “pre-steady-state target cleavage rate” value: 0.00667 ± 0.003 for the first, 0.00697 ± 0.0031 for the second.

GGAGACCUUACUAUACAACCUAGUACCUGA and GGAGAGGAUACUAUACAACCUACAUCCUCA are within error of each other in “pre-steady-state target cleavage rate” value: 0.00509 ± 0.0037 for the first, 0.00358 ± 0.0016 for the second.

GGAGUGGAUACAAUACAACGUACUACCUCA and GGAGACGAUACUAUACAACCUACUAGGUCA are within error of each other in “pre-steady-state target cleavage rate” value: 0.00385 ± 0.0018 for the first, 0.0052 ± 0.002 for the second.

GGAGAGGAUACUAUACAACCUUCUUCCUCA and GGAGACCAUACUAUACAAGCCUACUACCUCA are within error of each other in “pre-steady-state target cleavage rate” value: 0.00382 ± 0.0025 for the first, 0.00453 ± 0.0032 for the second.

GGAGACCUAACUAUACAACCUAGUACGUCA and GGAGACGAUACUAUACAUACCUACUACCUCA are within error of each other in “pre-steady-state target cleavage rate” value: 0.00403 ± 0.0029 for the first, 0.00857 ± 0.0043 for the second.

GGAGACCUUACUAUACAACCCUACUACCUCA and GGAGUGGAUACUAUACAACCUACAAGCUCA are within error of each other in “pre-steady-state target cleavage rate” value: 0.00411 ± 0.0037 for the first, 0.00192 ± 0.0017 for the second.
